Laboratory results from PMC4081100, “A DNA-binding-site landscape and regulatory network analysis for NAC transcription factors in Arabidopsis thaliana”.

Key:
Assay in all cases: universal protein binding microarray (PBM); transcription factors of Arabidopsis thaliana; high values mean tight binding
Conditions in all cases: protein: recombinant; tags: GST; chain copies: 2; dsDNA, one strand shown
[1] = target: T1, GST-ANAC092(1-176) (Arabidopsis thaliana, UniProt Q9FKA0 1-176)
T1 sequence: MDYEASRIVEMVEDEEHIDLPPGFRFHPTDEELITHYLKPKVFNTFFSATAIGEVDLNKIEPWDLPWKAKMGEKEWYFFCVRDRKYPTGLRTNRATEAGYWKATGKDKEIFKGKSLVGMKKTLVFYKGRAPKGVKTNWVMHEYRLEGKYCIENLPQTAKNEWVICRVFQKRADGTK
Outline: (§1)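 GST-tagged proteins (NAC-domain, full-length or DNA-binding-domain) were induced in cells, with zinc acetate supplied for zinc-finger proteins, then purified on glutathione–Sepharose 4B. Each was tested in duplicate at 200 to 500 nM final on custom all-10-mer Agilent 4 × 180K arrays rendered double-stranded by primer extension. The binding value is the normalised enrichment score (E-score) across gapped and ungapped 8-mers.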

[2] = target: T2, GST-ANAC019 NAC domain (Arabidopsis thaliana, UniProt Q9C932 14-162)
T2 sequence: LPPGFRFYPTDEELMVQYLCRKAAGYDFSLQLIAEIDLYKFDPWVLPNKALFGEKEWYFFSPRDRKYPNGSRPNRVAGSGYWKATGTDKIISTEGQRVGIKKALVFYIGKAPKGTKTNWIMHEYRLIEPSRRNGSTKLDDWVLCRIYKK
Outline: as §1

[3] = target: T3, GST-ANAC055(1-171) (Arabidopsis thaliana, UniProt Q9LDY8 1-171)
T3 sequence: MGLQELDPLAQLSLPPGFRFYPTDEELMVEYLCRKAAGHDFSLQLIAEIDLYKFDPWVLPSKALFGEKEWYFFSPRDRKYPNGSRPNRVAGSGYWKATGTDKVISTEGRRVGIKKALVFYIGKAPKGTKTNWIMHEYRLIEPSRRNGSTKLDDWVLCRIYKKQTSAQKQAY
Outline: as §1

[4] = target: T4, GST-ATAF1 NAC domain (Arabidopsis thaliana, UniProt Q39013 7-158)
T4 sequence: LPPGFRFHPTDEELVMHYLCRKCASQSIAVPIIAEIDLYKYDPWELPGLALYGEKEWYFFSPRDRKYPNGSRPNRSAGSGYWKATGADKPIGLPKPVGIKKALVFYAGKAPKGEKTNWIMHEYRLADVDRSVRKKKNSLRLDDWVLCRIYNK
Outline: as §1

[5] = target: T5, GST-ANAC092(1-285) full length (Arabidopsis thaliana, UniProt Q9FKA0 1-285)
T5 sequence: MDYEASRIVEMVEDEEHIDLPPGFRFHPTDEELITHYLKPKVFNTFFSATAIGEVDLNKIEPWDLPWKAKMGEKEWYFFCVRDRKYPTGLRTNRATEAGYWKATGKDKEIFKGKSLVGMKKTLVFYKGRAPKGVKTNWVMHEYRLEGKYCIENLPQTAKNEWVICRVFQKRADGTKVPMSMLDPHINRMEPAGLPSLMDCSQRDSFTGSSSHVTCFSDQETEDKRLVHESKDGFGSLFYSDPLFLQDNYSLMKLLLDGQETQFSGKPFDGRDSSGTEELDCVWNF
Outline: as §1

[6] = target: T6, GST-NAP(1-166) (Arabidopsis thaliana, UniProt O49255 1-166)
T6 sequence: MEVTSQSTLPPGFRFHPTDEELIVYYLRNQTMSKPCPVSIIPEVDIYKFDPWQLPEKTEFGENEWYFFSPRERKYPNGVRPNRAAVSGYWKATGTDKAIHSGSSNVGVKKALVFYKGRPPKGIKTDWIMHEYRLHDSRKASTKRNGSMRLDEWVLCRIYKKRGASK
Outline: as §1

[7] = target: T7, GST-NST2(1-184) (Arabidopsis thaliana, UniProt Q9M274 1-184)
T7 sequence: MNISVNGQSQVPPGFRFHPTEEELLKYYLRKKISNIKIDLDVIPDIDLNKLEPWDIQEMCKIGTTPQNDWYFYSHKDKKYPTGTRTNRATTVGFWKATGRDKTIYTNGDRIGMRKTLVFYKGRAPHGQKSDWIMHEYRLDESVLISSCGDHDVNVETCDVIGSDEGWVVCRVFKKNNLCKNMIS
Outline: as §1

[8] = target: T8, GST-SND1(1-203) (Arabidopsis thaliana, UniProt Q9LPI7 1-203)
T8 sequence: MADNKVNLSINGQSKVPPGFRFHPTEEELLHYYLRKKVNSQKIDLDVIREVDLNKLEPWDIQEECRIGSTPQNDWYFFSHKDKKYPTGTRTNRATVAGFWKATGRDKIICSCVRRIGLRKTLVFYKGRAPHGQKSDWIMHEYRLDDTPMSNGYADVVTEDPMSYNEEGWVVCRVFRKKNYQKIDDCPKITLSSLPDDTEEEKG
Outline: as §1

[9] = target: T9, GST-VND3 NAC domain (Arabidopsis thaliana, UniProt Q9FH59 12-162)
T9 sequence: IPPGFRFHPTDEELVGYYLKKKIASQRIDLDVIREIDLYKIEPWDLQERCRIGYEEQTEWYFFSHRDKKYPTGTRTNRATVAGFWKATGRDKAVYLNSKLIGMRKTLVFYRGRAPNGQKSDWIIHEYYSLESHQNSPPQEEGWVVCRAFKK
Outline: as §1

[10] = target: T10, GST-VND7 NAC domain (Arabidopsis thaliana, UniProt Q9C8W9 9-158)
T10 sequence: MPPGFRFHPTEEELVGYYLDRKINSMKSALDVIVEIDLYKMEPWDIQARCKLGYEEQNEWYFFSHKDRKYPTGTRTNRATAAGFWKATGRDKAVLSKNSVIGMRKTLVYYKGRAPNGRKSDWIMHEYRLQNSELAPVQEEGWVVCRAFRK
Outline: as §1

[11] = target: T11, GST-NTL8 NAC domain (Arabidopsis thaliana, UniProt Q9XIN7 14-156)
T11 sequence: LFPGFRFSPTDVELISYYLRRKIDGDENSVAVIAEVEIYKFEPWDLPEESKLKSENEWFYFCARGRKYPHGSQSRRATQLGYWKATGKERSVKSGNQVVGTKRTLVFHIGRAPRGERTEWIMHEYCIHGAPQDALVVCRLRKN
Outline: as §1

| Sequence | binding signal [1] [E-score] | binding signal [2] [E-score] | binding signal [3] [E-score] | binding signal [4] [E-score] | binding signal [5] [E-score] | binding signal [6] [E-score] | binding signal [7] [E-score] | binding signal [8] [E-score] | binding signal [9] [E-score] | binding signal [10] [E-score] | binding signal [11] [E-score] |
| --- | --- | --- | --- | --- | --- | --- | --- | --- | --- | --- | --- |
| GTACGCCA | 0.379 | 0.139 | 0.153 | 0.121 | 0.45 | 0.0526 | 0.225 | 0.398 | 0.07 | 0.114 | – |
| ATGTCGTG | 0.267 | 0.419 | 0.371 | 0.289 | 0.336 | 0.2 | 0.0589 | 0.118 | 0.362 | 0.37 | – |
| ACGTGTAC | 0.328 | 0.309 | 0.286 | 0.279 | 0.413 | 0.278 | 0.201 | 0.204 | 0.267 | 0.206 | – |
| GCACGTTA | 0.433 | 0.153 | 0.205 | 0.226 | 0.464 | 0.222 | 0.234 | 0.369 | 0.217 | 0.246 | – |
| ATAACGTG | 0.446 | 0.0978 | 0.143 | 0.142 | 0.447 | 0.165 | 0.221 | 0.299 | 0.191 | 0.109 | – |
| ACGTTAGC | 0.377 | 0.144 | 0.0938 | 0.213 | 0.406 | 0.0584 | 0.166 | 0.343 | 0.183 | 0.128 | – |
| TGCGTGAA | 0.325 | 0.327 | 0.258 | 0.234 | 0.414 | 0.189 | 0.198 | 0.338 | 0.281 | 0.263 | – |
| GACGTGTA | 0.409 | 0.354 | 0.341 | 0.291 | 0.437 | 0.327 | 0.193 | 0.229 | 0.354 | 0.338 | – |
| AAACACGC | 0.415 | 0.261 | 0.262 | 0.233 | 0.442 | 0.225 | 0.198 | 0.259 | 0.201 | 0.21 | – |
| ACGCTAAC | 0.43 | 0.143 | 0.0694 | 0.142 | 0.457 | 0.0585 | 0.289 | 0.454 | 0.127 | 0.113 | – |
| AGCGTGTA | 0.418 | 0.0634 | 0.112 | 0.136 | 0.436 | 0.198 | 0.22 | 0.274 | 0.129 | 0.163 | – |
| GCCGTGTA | 0.341 | 0.44 | 0.345 | 0.314 | 0.402 | 0.235 | 0.0515 | 0.0913 | 0.347 | 0.351 | – |
| TATACGCA | 0.311 | 0.232 | 0.32 | 0.231 | 0.4 | 0.25 | 0.243 | 0.298 | 0.29 | 0.102 | – |
| AACGTACG | 0.297 | 0.122 | 0.207 | 0.326 | 0.403 | 0.212 | 0.184 | 0.326 | 0.308 | 0.209 | – |
| CACGCATC | 0.396 | 0.334 | 0.291 | 0.235 | 0.44 | 0.309 | 0.125 | 0.296 | 0.239 | 0.232 | – |
| GTACGGAA | 0.349 | 0.458 | 0.43 | 0.369 | 0.376 | 0.396 | 0.138 | 0.221 | 0.42 | 0.425 | – |
| CACGTAAC | 0.466 | 0.479 | 0.452 | 0.436 | 0.467 | 0.468 | 0.279 | 0.321 | 0.44 | 0.47 | 0.242 |
| CCACACGC | 0.4 | 0.242 | 0.15 | 0.155 | 0.436 | 0.169 | 0.144 | 0.213 | 0.163 | 0.181 | 0.0869 |
| CACGGAAC | 0.397 | 0.48 | 0.466 | 0.397 | 0.425 | 0.414 | 0.175 | 0.0702 | 0.446 | 0.478 | 0.127 |
| ACGCAATC | 0.48 | 0.285 | 0.343 | 0.298 | 0.485 | 0.386 | 0.384 | 0.474 | 0.355 | 0.38 | – |
| CACGCAAC | 0.496 | 0.486 | 0.463 | 0.437 | 0.498 | 0.489 | 0.444 | 0.482 | 0.476 | 0.484 | 0.181 |
| GCACGGAA | 0.388 | 0.472 | 0.457 | 0.357 | 0.413 | 0.437 | 0.2 | 0.156 | 0.402 | 0.453 | 0.193 |
| TCACGTAA | 0.443 | 0.47 | 0.424 | 0.324 | 0.445 | 0.405 | 0.269 | 0.326 | 0.441 | 0.44 | 0.209 |
| ACGCAAAC | 0.459 | 0.391 | 0.265 | 0.258 | 0.471 | 0.368 | 0.357 | 0.431 | 0.378 | 0.314 | 0.0692 |
| CACACGTC | 0.33 | 0.214 | 0.221 | 0.248 | 0.405 | 0.172 | 0.079 | 0.157 | 0.199 | 0.176 | – |
| TGCGTACA | 0.372 | 0.307 | 0.288 | 0.272 | 0.437 | 0.289 | 0.279 | 0.393 | 0.305 | 0.281 | 0.0577 |
| ATTGCGTA | 0.482 | 0.375 | 0.333 | 0.32 | 0.485 | 0.423 | 0.409 | 0.491 | 0.444 | 0.453 | 0.0931 |
| ACGGCAAT | 0.298 | 0.409 | 0.375 | 0.283 | 0.366 | 0.236 | 0.286 | 0.226 | 0.3 | 0.317 | 0.188 |
| ACGCAACG | 0.46 | 0.327 | 0.23 | 0.27 | 0.463 | 0.387 | 0.3 | 0.461 | 0.278 | 0.316 | 0.113 |
| TGCGTAAA | 0.396 | 0.205 | 0.131 | 0.216 | 0.386 | 0.162 | 0.291 | 0.447 | 0.26 | 0.244 | 0.0652 |
